In the library only some 4.6% were active in any assay of this set; here they are far more common.
HIF-2a block – HIF-2a reporter inhibitors, primary screen, luminescence, 786-0 RCC cells; 786-0 RCC cells HIF-2a reporter, luciferase luminescence, overnight; inhibition, % at 18.8 µM; hit rate 0.72% among 360,000;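 active means inhibition of the luminescence signal of 40% or more relative to plate controls, in a single-dose primary screen at 18.75 µM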
Mdm2 MdmX PPI – inhibitors of human Mdm2-MdmX association, primary screen, cell-based, luminescence, split luciferase, SaOS-2, uHTS. SaOS-2 split-luciferase Mdm2/MdmX complementation. inhibition, % at 8 µM. hit rate 3% among 330,000. AID 485346, 2010;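 active means inhibition of at least 50% at 8 µM in the primary screen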
Peg3 promoter – Peg3 promoter-driven luciferase inhibitors, primary screen, cell-based, HeLa, luciferase luminescence | hit rate 1.7% among 360,000 | AID 588405, 2011 | HeLa PEG-Prom luciferase reporter, overnight | inhibition, % at 20 µM;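 active means inhibition of at least 50% at 20 µM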
KKLEB cytotox – cytotoxicity in KKLEB CF airway cells, primary screen, cytotoxicity control for CF NF-kB inhibitor project, cell-based, uHTS, fluorescence assay plates; KKLEB CF airway cells viability, ATPlite luminescence, overnight; active compounds read low; cells stimulated with P. aeruginosa culture filtrate; activity change (cytotoxicity), % at 5 µM; hit rate 0.36% among 360,000; AID 602141, 2011;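 active means corrected activity change at or below -50% at 5 µM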
ABHD5 PLIN5 PPI – ABHD5-PLIN5 interaction inhibitors, primary screen, cell lysate, split luciferase complementation, luminescence. Perilipin-5 (Homo sapiens) + 1-acylglycerol-3-phosphate O-acyltransferase ABHD5 (Homo …. Split G. princeps luciferase complementation, 4 h. inhibition, % at 4 µM. hit rate 0.78% among 360,000. AID 602281, 2012;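 active means inhibition above the mean inhibition across every tested compound plus 3 SD, cut at about 22% in these data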
Target sequence (Q00G26 whole entry, looked up): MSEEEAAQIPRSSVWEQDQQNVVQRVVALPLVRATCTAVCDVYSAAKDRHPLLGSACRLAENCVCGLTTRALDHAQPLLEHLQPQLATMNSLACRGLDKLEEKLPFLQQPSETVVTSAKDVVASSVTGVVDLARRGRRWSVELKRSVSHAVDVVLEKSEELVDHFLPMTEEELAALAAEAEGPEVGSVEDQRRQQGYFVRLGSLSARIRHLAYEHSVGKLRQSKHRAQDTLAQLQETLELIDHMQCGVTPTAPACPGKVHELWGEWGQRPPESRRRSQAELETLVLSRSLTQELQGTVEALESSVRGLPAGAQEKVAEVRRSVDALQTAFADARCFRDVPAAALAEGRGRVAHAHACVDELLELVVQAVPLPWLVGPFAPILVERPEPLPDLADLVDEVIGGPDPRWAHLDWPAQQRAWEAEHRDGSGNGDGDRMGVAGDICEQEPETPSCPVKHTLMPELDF
Target sequence (Q8WTS1 whole entry, looked up): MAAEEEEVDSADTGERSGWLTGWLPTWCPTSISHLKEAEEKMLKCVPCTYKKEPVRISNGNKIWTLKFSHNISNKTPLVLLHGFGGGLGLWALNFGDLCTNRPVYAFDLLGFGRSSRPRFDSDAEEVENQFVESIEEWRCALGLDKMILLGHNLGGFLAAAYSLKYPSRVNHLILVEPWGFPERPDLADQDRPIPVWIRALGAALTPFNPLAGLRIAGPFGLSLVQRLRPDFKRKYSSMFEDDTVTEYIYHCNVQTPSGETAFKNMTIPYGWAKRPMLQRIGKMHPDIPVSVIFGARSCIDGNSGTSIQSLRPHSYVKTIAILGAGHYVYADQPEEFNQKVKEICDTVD
CF NFkB inh – inhibitors of PAF-induced NF-kB signaling, primary screen, cell-based, GFP fluorescence, uHTS; KKLEB NF-kB-GFP reporter, GFP fluorescence overnight; inhibition, % at 5 µM; hit rate 0.86% among 360,000; AID 588850, 2011;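 active means at least 50% inhibition at 5 µM, scaled per plate between neutral and stimulator controls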;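 further: PAF is a Pseudomonas aeruginosa culture filtrate used as stimulus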
Mdm2-MdmX conf – Mdm2-MdmX complex disruptors, retested hits, confirmation, luminescence, single concentration; hit rate 55% among 10,000; AID 489028, 2010; inhibition, % at 8 µM; shares compounds with Mdm2 MdmX PPI; Mdm2-MdmX binding, luminescent assay; in the data active means inhibition above about 40%
Full FLuc ctr – full-length luciferase signal inhibition, confirmation, counter-screen for Mdm2/MdmX interaction inhibitor project, cell-based, single concentration, SaOS-2 | shares compounds with Mdm2 MdmX PPI | SaOS-2 full-length luciferase counterscreen, luminescence | inhibition, % at 8 µM | hit rate 77% among 6,200 | AID 504607, 2011;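 active means mean inhibition at 8 µM reaching about 37%, which flags the compound as non-specific, limit read from the data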;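 further: p53-null SaOS-2 cells with luciferase driven by a doxycycline-inducible promoter; compound on cells about two nights before reading with doxycycline added after day one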
Each line names hits and unclear results; the compound was inactive in the other large screens (follow-up assays come after a bar, where shown).

O=C(Nc1nnc(SCc2ccc(F)cc2)s1)c1ccccn1	Mdm2 MdmX PPI 82, Peg3 promoter 65 | Mdm2-MdmX conf 69 | Full FLuc ctr 41
COc1ccc(CCC(=O)Nc2ccc(S(=O)(=O)N3CCOCC3)cc2)cc1OC	none (no result: Mdm2 MdmX PPI)
CCOC(=O)C1=C(C)NC2=C(C(=O)C(C(=O)OCC)C(c3ccccc3OC)C2)C1c1ccccn1 (configuration not stated)	none
CCOC(=O)/C=c1\s/c(=C\c2ccc3cc(OC)ccc3c2)c(=O)n1CC(=O)NCc1ccc2c(c1)OCO2	Mdm2 MdmX PPI 79.4 | Mdm2-MdmX conf inactive
FC(F)(F)c1cc(CCN2CCNC[C@H]2Cc2cccc3ccccc23)cc(C(F)(F)F)c1	Mdm2 MdmX PPI 100, Peg3 promoter 101 | Mdm2-MdmX conf inactive | Full FLuc ctr 75
COc1ccc(NC(=O)Nc2nnc(Cc3ccc(F)cc3)s2)cc1	none
COc1ccc(NC2CCCN(C(=O)CN3C(=O)c4ccccc4C3=O)C2)cc1OC (configuration not stated)	none
Cc1ccc(-c2nn(-c3ccccc3)c3[nH]c(=O)c(CNCc4ccccc4)cc23)cc1	Mdm2 MdmX PPI 52 | Mdm2-MdmX conf inactive
CCn1cc(C(=O)NCCCN2CCC(C)CC2)c(=O)c2cc(S(=O)(=O)N(C)C3CCCCC3)ccc21	none
COCCN1CCN(C(=O)c2cc(COc3ccc(Cl)cc3OC)on2)CC1	none
CCN1C(=O)[C@H]2[C@@H](c3ccc(OC)cc3)N[C@]3(CCCN(Cc4ccc(C(F)(F)F)cc4)C3=O)[C@H]2C1=O	none (no result: Mdm2 MdmX PPI)
CN(C)CCNC(=O)/C(=C/c1ccc(-c2cccc(Cl)c2)o1)NC(=O)c1ccccc1	Mdm2 MdmX PPI 91 | Mdm2-MdmX conf 61 | Full FLuc ctr 45
Cc1cc(C)n(-c2nc(Nc3ccccc3C)nc(-n3nc(C)cc3C)n2)n1	Mdm2 MdmX PPI 67 (no result: HIF-2a block, Peg3 promoter, KKLEB cytotox, ABHD5 PLIN5 PPI, CF NFkB inh) | Mdm2-MdmX conf inactive
CCOC(=O)c1c(NC(=O)C(NCCN(C)C)c2ccccc2)sc2c1CCCC2 (configuration not stated)	Mdm2 MdmX PPI 94, Peg3 promoter 106 | Mdm2-MdmX conf inactive | Full FLuc ctr 69
CC(Nc1nc(-c2ccc(F)cc2)cs1)c1nc2cc(Cl)c(N3CCCCC3)cc2n1CCCO (configuration not stated)	Mdm2 MdmX PPI 75 | Mdm2-MdmX conf inactive
O=C(c1cccs1)N1CCCC1	none
OC(c1ccccc1)c1nc(-c2cccs2)cs1 (configuration not stated)	none (no result: Mdm2 MdmX PPI)
CCOC(=O)c1ccccc1NC(=O)CSc1ccc(-c2ccccn2)nn1	Mdm2 MdmX PPI 75 | Mdm2-MdmX conf 77 | Full FLuc ctr 36
CCc1ccc(NC(=O)CSc2ccc(-c3ccccn3)nn2)cc1	Mdm2 MdmX PPI 71 | Mdm2-MdmX conf 45 | Full FLuc ctr 73
Cc1cccc(NC(=O)CSc2c3c(nc4ccccc24)CCC3)n1	none
Cc1cccc(C(=O)N[C@H](C(=O)NCCc2ccc(Cl)cc2)C(C)C)c1	none
O=C(CCl)Nc1cccc(S(=O)(=O)NC2=NCCCCC2)c1	Mdm2 MdmX PPI 62, Peg3 promoter 51, ABHD5 PLIN5 PPI 23 | Mdm2-MdmX conf 69 | Full FLuc ctr inactive
COP(=O)(c1ccc(N(C)C)cc1)C(O)c1ccccc1 (configuration not stated)	none
COc1ccc2c(c1)C(CC(C)=O)N(c1ccc(-c3cccs3)cc1)C(c1ccsc1)=C2 (configuration not stated)	none (no result: Mdm2 MdmX PPI, Peg3 promoter, KKLEB cytotox, CF NFkB inh)
COc1cc2ncnc(N[C@H](C)c3ccccc3)c2cc1OC	none
Cc1ccc(S(=O)(=O)Nc2cccc3c2O[C@H](CN(C)Cc2ccc(-c4ccccc4)cc2)[C@@H](C)CN([C@H](C)CO)C3=O)cc1	Mdm2 MdmX PPI 53 | Mdm2-MdmX conf inactive
COc1ccc(/C=C/C(=O)NC(=S)NNC(=O)c2cccs2)cc1	Mdm2 MdmX PPI 54 | Mdm2-MdmX conf 53 | Full FLuc ctr 73
COc1ccc(Nc2nc(N3CCCCC3)c3ccccc3n2)cc1	Mdm2 MdmX PPI 59 | Mdm2-MdmX conf inactive
COc1cc(OC)c2c(-c3ccccc3)cc(=O)oc2c1C(CCN1CCCC(C)C1)c1ccc(N(C)C)cc1 (configuration not stated)	Mdm2 MdmX PPI 77, Peg3 promoter 78 | Mdm2-MdmX conf inactive
CCCCCCCCCCOC(=O)Cn1c(COc2cccc(C)c2)[n+](C)c2ccccc21	Mdm2 MdmX PPI 86 | Mdm2-MdmX conf 71 | Full FLuc ctr inactive
COc1cccc(C(=O)Nc2ccc(NC(=O)C3CC=CCC3C(=O)O)cc2)c1 (configuration not stated)	none
CC(C)[C@@H]1CC[C@@H](C)C[C@H]1OC(=O)C[n+]1cc(-c2ccc(Cl)cc2)n2c1CCCCC2	Mdm2 MdmX PPI 78 | Mdm2-MdmX conf 73 | Full FLuc ctr inactive
Cc1ccccc1C(=O)N1CCN(c2ccc(NC(=S)NC(=O)c3cccs3)cc2)CC1	Mdm2 MdmX PPI 53 | Mdm2-MdmX conf inactive | Full FLuc ctr 75
O=C(CCN1CCCCC1)c1ccc2c(c1)OCCO2	none
C=CCN1C(=O)c2ccc(C(=O)OCC(=O)N(CC)c3c(N)n(Cc4ccccc4)c(=O)[nH]c3=O)cc2C1=O	none (no result: Mdm2 MdmX PPI)
COc1ccc([N+](=O)[O-])cc1NC(=O)C(C)OC(=O)Cn1[nH]c(=O)c2ccccc2c1=O (configuration not stated)	none
CCN1C(=O)C(CC(=O)Nc2ccc(Br)cc2)N(CCCc2ccccc2)C1=S (configuration not stated)	Mdm2 MdmX PPI 84, Peg3 promoter 58 | Mdm2-MdmX conf inactive
CCc1ccc(-c2nc(CN3CCC(C(=O)NCCN(CC)c4ccccc4)CC3)c(C)o2)cc1	Mdm2 MdmX PPI 78, Peg3 promoter 108 | Mdm2-MdmX conf 80 | Full FLuc ctr 59
CCc1nc2c(OCc3ccccc3)cccn2c1N(C)C(C)=O	none (no result: Mdm2 MdmX PPI)
N#Cc1ccccc1NC(=O)c1ccccc1OCC(=O)Nc1ccc2c(c1)oc1ccccc12	Mdm2 MdmX PPI 62 | Mdm2-MdmX conf inactive
CC1(C)CC(Cc2ccccc2C(F)(F)F)N(C(=O)OC(C)(C)C)C1 (configuration not stated)	none (no result: Mdm2 MdmX PPI, Peg3 promoter, KKLEB cytotox, CF NFkB inh)
COc1ccc(C2c3ccc4ccccc4c3Oc3ncn(CCN4CCOCC4)c(=N)c32)cc1 (configuration not stated)	Mdm2 MdmX PPI 75, Peg3 promoter 102 | Mdm2-MdmX conf 55 | Full FLuc ctr 53
COc1ccc2c(c1)cc1c(=O)n(CC(=O)NC(C)CCc3ccccc3)nc(C)n12 (configuration not stated)	none
